Laboratory results as given in PubChem BioAssay (NCATS).
Values joined by “and” are separate entries in the source; they are usually repeats but may differ in a detail not shown here. Equal entries are not always repeated. Inconclusive results are not listed. Active and inactive are the calls of the source. Unless noted, calls come from the whole dose curve; as a rule, active = well fitted curve in the direction sought with a large enough effect; inconclusive = small, poorly fitted or top-dose-only effect, or another doubt; inactive = no such curve, though single readings can be large; an effect the other way counts as inactive or inconclusive.

Assays:
[1] = AP1 Signaling Pathway (AID 357; active = well fitted curve in either direction with a large enough effect, not every such curve was filed as active;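 note: ME-180 reporter cells stimulated with EGF at its EC50 level; % is set by controls: 0 for no effect and ±100 for the full control effect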)
Method in brief: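 Beta-lactamase reporter under AP-1 response element, ME-180 background. Stimulus: EC50 EGF. Compound exposure 5 h, 37 °C. Detection: CCF4, 2.5 h RT, 460/530 nm. Values: AC50 from titration.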

[2] = target: Cytochrome P450 1A2 (Homo sapiens) (UniProt P05177); test: p450-cyp1a2 (AID 410; calls by dose curve;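 note: -100% = full effect of reference inhibitor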)
Cytochrome P450 1A2 (Homo sapiens), sequence (P05177 whole entry, looked up): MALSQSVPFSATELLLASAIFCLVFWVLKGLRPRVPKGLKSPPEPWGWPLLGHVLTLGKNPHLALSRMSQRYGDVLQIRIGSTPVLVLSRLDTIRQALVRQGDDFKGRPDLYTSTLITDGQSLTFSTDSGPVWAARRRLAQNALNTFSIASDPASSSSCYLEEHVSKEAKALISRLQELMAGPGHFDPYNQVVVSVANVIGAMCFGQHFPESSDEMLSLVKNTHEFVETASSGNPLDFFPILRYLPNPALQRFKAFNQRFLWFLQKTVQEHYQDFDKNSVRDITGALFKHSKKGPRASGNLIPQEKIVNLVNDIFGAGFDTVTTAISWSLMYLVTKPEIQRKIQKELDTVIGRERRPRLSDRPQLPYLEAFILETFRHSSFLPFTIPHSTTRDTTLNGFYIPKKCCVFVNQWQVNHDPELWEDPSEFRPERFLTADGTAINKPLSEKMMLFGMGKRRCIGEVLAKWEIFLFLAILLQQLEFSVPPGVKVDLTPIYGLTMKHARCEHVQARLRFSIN
Method in brief: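 20nM CYP1A2 with 100uM Luciferin-ME (at Km) in 100mM KPO4; compound preincubated 10 min, NADPH regeneration added, 60 min at room temperature. Luciferin quantified by luminescence after detection reagent; normalized to 57 uM furafylline.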

[3] = NFAT Signaling Pathway (AID 444; active = well fitted curve in either direction with a large enough effect, not every such curve was filed as active;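 note: carbachol stimulus at about its EC50 of 1 µM final; % is set by controls: 0 for no effect and ±100 for the full control effect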); conditions: Jurkat NFAT-bla M1, carbachol, beta-lactamase ratio, 5 h; at 17.2 µM (top of the series)
Method in brief: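 Read-out: CCF4 FRET ratio (460 nm/530 nm) after 1 h RT dye loading, used for %activity and AC50 from titration series. Cells: Jurkat NFAT-β-lactamase/M1 line, treated with compound plus 1 uM carbachol for 5 h, 37 °C.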

[4] = target: Glucocorticoid receptor (Homo sapiens) (UniProt P04150); test: GR-GFP Redistribution (AID 450;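 active = compounds whose dose series gives a full or clear partial fitted curve of increased nuclear translocation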; note: potency is the fitted concentration of half-maximal effect); conditions: U2OS GR-GFP nuclear translocation, laser cytometry, 2 h
Glucocorticoid receptor (Homo sapiens), sequence (P04150 whole entry, looked up, the tested form may be a part): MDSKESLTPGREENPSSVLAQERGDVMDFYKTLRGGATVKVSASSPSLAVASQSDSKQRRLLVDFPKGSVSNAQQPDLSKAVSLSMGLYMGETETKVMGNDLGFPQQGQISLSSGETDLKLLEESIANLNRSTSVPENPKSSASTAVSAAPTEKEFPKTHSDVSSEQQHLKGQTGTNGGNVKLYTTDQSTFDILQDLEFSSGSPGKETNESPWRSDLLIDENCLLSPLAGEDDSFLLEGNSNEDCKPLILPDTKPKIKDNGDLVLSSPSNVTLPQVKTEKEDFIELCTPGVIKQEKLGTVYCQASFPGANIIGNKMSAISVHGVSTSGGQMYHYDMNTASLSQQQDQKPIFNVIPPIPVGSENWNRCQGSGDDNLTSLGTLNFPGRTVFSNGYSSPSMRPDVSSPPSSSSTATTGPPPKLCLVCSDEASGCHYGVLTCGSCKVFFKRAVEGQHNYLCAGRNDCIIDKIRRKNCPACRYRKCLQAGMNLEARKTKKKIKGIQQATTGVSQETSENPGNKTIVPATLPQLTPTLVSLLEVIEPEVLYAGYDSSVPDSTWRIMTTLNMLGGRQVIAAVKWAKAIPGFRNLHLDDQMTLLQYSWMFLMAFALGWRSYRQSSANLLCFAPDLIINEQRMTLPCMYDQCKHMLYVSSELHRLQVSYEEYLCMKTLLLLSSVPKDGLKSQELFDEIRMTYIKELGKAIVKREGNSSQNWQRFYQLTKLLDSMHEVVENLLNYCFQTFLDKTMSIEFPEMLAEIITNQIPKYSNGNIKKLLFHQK

[5] = target: Glucocorticoid receptor (Homo sapiens) (UniProt P04150); test: GR-EFC Redistribution (AID 451; calls by dose curve; note: potency is the fitted concentration of half-maximal effect); conditions: CHO-K1 GR-EFC translocation, beta-gal luminescence, 2 h
Method in brief: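 Translocation of GR-ED fusion to nuclear EA restores b-gal, read by luminescence after 1 h room-temperature detection. Engineered CHO-K1 biosensor cells, 1,000/well, exposed 2 h at 37 C to titrations up to 46 uM final.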

[6] = target: 3',5'-cyclic-AMP phosphodiesterase 4B (Homo sapiens) (UniProt Q07343); test: qHTS Assay for Inhibitors of PDE-IV (AID 607; active = well fitted activation curve with a large enough effect in the main read-out, with a control signal flat, not every such curve was filed as active; note: % of control where 0% means no effect)
3',5'-cyclic-AMP phosphodiesterase 4B (Homo sapiens), sequence (Q07343 whole entry, looked up): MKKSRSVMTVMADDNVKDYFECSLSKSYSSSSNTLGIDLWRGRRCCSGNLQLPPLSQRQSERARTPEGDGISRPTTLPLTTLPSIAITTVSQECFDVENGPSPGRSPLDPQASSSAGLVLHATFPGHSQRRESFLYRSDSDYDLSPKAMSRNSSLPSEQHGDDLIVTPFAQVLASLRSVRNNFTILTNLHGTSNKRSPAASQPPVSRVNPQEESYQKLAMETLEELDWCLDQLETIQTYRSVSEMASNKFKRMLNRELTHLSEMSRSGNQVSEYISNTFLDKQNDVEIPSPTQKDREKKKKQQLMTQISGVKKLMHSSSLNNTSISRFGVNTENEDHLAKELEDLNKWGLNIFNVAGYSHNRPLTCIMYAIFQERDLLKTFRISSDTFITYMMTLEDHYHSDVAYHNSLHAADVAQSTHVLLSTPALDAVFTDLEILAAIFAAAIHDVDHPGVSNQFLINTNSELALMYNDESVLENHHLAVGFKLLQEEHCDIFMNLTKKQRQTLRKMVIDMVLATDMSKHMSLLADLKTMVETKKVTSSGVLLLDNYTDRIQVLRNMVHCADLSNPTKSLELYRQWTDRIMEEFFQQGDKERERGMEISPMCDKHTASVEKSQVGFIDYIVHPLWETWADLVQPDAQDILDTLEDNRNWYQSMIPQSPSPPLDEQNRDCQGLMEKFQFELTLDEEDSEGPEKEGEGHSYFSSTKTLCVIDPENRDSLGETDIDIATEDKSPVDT
Method in brief: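 ACTOne HEK293 cells carry a modified cAMP-gated CNG channel and express endogenous PDE4; plated 1000 cells/well, compounds up to 22.9 uM final. Membrane-potential dye fluorescence (ex 535/em 590) was read; parental cells received 10 uM forskolin + 100 uM RO 20-1724.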

[7] = target: Cytochrome P450 2C9 (Homo sapiens) (UniProt P11712); test: qHTS Assay for Inhibitors and Substrates of Cytochrome P450 2C9 (AID 883); note: % is set by controls: 0 for no effect and ±100 for the full control effect; nearly all actives have a fitted effect of over 60% in size
Cytochrome P450 2C9 (Homo sapiens), sequence (P11712 whole entry, looked up): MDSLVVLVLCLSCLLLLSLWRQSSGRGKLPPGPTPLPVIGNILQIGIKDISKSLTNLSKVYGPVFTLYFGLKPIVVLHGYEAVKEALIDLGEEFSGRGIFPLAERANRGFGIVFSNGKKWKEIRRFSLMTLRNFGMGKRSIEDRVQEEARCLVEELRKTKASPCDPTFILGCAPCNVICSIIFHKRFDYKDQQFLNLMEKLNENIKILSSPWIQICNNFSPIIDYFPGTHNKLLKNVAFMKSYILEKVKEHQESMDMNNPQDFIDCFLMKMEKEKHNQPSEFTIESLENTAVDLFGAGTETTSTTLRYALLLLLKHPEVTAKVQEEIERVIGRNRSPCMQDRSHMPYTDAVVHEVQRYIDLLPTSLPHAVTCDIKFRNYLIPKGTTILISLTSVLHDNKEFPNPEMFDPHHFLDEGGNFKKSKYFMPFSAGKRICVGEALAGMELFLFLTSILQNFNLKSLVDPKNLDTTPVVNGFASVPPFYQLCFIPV
Method in brief: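 Luminescent read-out of deoxyluciferin hydroxylation, normalized to 57uM sulphaphenazole (AC100). Reaction: 10nM enzyme, 100uM Luciferin-H (equal to KM), 25mM KPO4, 10 min compound preincubation, then 60 min with NADPH regeneration, both at 37C.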

[8] = target: Cytochrome P450 2D6 (Homo sapiens) (UniProt P10635); test: qHTS Assay for Inhibitors and Substrates of Cytochrome P450 2D6 (AID 891); note: potency is the fitted concentration of half-maximal effect; nearly all actives have a fitted effect of over 60% in size
Cytochrome P450 2D6 (Homo sapiens), sequence (P10635 whole entry, looked up): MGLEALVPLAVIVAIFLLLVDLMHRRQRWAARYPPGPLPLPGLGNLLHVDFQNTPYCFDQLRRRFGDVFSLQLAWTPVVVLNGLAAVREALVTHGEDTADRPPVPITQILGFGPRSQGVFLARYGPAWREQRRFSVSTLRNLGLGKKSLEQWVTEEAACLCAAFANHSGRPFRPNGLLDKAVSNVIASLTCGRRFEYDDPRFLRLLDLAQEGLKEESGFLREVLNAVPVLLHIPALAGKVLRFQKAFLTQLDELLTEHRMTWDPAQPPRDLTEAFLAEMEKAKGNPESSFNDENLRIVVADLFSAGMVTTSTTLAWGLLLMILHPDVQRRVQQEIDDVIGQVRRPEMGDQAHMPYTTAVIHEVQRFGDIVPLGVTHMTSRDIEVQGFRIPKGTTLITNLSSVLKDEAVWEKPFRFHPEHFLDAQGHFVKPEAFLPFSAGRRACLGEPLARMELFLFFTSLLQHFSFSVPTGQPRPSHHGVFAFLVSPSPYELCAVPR
Method in brief: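 Human CYP2D6 (5 nM) with 30 uM Luciferin-ME EGE (at Km) in 100 mM KPO4, compound preincubated 10 min, then NADPH regeneration system for 60 min at room temperature. Luciferin read by luminescence; normalized to 1.43 uM quinidine.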

[9] = target: DNA dC->dU-editing enzyme APOBEC-3G (Homo sapiens) (UniProt Q9HC16); test: qHTS for inhibitors of Vif-A3G interactions: Validation (AID 588379); note: 0% is about no effect
DNA dC->dU-editing enzyme APOBEC-3G (Homo sapiens), sequence (Q9HC16 whole entry, looked up): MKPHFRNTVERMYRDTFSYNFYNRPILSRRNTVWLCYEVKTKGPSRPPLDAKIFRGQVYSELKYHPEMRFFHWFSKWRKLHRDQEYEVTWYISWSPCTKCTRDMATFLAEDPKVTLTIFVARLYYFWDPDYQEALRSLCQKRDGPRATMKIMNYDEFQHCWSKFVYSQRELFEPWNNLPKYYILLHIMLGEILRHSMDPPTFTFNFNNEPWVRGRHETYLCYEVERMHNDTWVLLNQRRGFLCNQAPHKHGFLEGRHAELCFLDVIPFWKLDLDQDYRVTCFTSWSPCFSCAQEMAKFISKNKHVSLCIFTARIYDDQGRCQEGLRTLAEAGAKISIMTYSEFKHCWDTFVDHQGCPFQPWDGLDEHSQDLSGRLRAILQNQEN
Method in brief: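 HeLa cells stably expressing Vif and A3G-eYFP, 700 cells/well, incubated overnight at 37 deg C, then exposed to compound overnight at 37 deg C. Inhibition of Vif-mediated degradation read as increased yellow fluorescence (Ex 488/Em 500-530) by laser-scanning cytometry.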

[10] = NCATS anti-infectives library activity on HEK293 viability as a counter-qHTS vs the C. elegans viability qHTS (AID 1745854);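 note: HEK293 cells exposed to compounds for 24 hr before the viability read; % is set by controls: 0 for no effect and ±100 for the full control effect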
Method in brief: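 HEK293 cells (1,500/well) exposed 24 hr at 37C to 1:5 titrations, up to 41.7 uM final; counter-screen to a C. elegans viability qHTS. Viability by CellTiter-Glo luminescence after 10 min at room temperature; digitonin as control.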

[11] = NCATS anti-infectives library activity on the primary C. elegans qHTS viability assay (AID 1745855; calls by dose curve)
Method in brief: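 Viability read-out is GFP fluorescence of PE254-GFP-FLuc C. elegans, measured by laser cytometry (488 nm) at day 0, 3 and 7. Ten L1 worms per well were incubated 7 days at 21 °C with compounds and bacterial capsules in S medium.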

[12] = Cell Viability - LYMP1-003 - Assay at 40 hr (AID 964); note: % is set by controls: 0 for no effect and ±100 for the full control effect; nearly all actives have a fitted effect of over 60% in size
Method in brief: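 LYMP1-003 human lymphoblastoid cells, 2500/well, preincubated 5 h at 37 C, then treated with compound for 40 h at 37 C. Intracellular ATP read by CellTiter-Glo luminescence after 30 min at room temperature; AC50 from Hill-equation fits.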

[13] = Cell Viability - LYMP2-005 (AID 967);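 note: plate controls were DMSO only for no effect and 92 µM tetraoctylammonium bromide control for full effect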
Method in brief: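 qHTS viability screen in LYMP2-005 cells: 24 h at 37 C with compound, ATP luminescence via CellTiter-Glo, AC50 from Hill curves.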

[14] = Cell Viability - LYMP2-015 (AID 971);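 note: 0% = DMSO only and full effect = 92 µM tetraoctylammonium bromide; nearly all actives have a fitted effect of over 55% in size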
Method in brief: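 LYMP2-015 human lymphoblastoid cells (2500/well) in complete medium, compound-treated 24 h at 37 C; viability read as cellular ATP by CellTiter-Glo luminescence after 30 min at room temperature. AC50 from Hill-equation fits of qHTS concentration-response data.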

[15] = Cell Viability - LYMP2-023 (AID 975);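 note: cellular ATP measured by luciferase luminescence as viability proxy; cells exposed to compound for 24 hours at 37 °C; plate controls were DMSO only for no effect and 92 µM tetraoctylammonium bromide control for full effect; nearly all actives have a fitted effect of over 55% in size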
Method in brief: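 LYMP2-023 human lymphoblastoid cells, 2500/well, preincubated 5 hr at 37 C, then compound-treated 24 hr at 37 C in complete medium. CellTiter-Glo luminescence (ATP) after 30 min at room temperature; AC50 from Hill-equation fits; tetraoctylammonium bromide positive control.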

[16] = Cell Viability - LYMP2-025 (AID 976);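 note: plate controls were DMSO only for no effect and tetraoctylammonium bromide control for full effect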
Method in brief: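 Human lymphoblastoid LYMP2-025 cells, 2500/well, exposed 24 h at 37 C in complete medium in 1536-well qHTS. Viability as cellular ATP by CellTiter-Glo luminescence; AC50 from Hill fits of concentration-response data.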

[17] = Cell Viability - LYMP2-002 (AID 977);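 note: compound exposure lasted 24 h at 37 °C; plate controls were DMSO only for no effect and 92 µM tetraoctylammonium bromide for full effect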
Method in brief: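 Cytotoxicity is scored as concentration-dependent loss of cellular ATP in a human lymphoblastoid line after 24 hr compound treatment at 37 C. AC50 is obtained by modelling concentration-response data with the Hill equation.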

[18] = Cell Viability - LYMP2-014 (AID 983);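 note: plate controls were DMSO only for no effect and 92 µM tetraoctylammonium bromide for full effect; nearly all actives have a fitted effect of over 50% in size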
Method in brief: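 LYMP2-014 human lymphoblastoid cells, 2500/well, treated 24 h at 37 C in complete medium; viability by CellTiter-Glo ATP luminescence after 30 min at room temperature. AC50 from Hill fits of qHTS concentration-response; tetraoctylammonium bromide positive control.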

[19] = Cell Viability - LYMP1-002 - Assay at 24 hr (AID 993); note: % is set by controls: 0 for no effect and ±100 for the full control effect
Method in brief: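 Human lymphoblastoid LYMP1-002 cells (2500/well) treated 24 h at 37 °C; viability as intracellular ATP by CellTiter-Glo luminescence. Tetraoctylammonium bromide as positive control; AC50 from Hill-equation fits of qHTS concentration-response.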

[20] = Cell Viability - LYMP1-002 - Assay at 40 hr (AID 994);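 note: 0% = DMSO only and full inhibition = 92 µM tetraoctylammonium bromide; nearly all actives have a fitted effect of over 60% in size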
Method in brief: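 LYMP1-002 human lymphoblastoid cells (2500/well, complete medium) were treated with compounds for 40 hr at 37 C. Intracellular ATP was measured by CellTiter-Glo luminescence, and AC50 values came from Hill-equation fits of concentration-response data; tetraoctylammonium bromide was the positive control.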

CN(C)Cc1c[nH]c2ccccc12
active: Potency [8] 158 nM and 10 µM
inactive: outcome [1] | Potency [2] | activity change, negative = inhibition [3] 1.81% | Potency [4] > 20.6 µM and > 46 µM | Potency [5] > 20.6 µM and > 46 µM | Potency [6] | Potency [7] | Potency [9] | Potency [10] | Potency [11]

Cc1ccccc1O
inactive: Potency [12] | outcome [13] | outcome [14] | outcome [15] | outcome [16] | outcome [17] | outcome [18] | outcome [19] | Potency [20]

CC(=O)[C@H]1CC[C@H]2[C@@H]3CCC4=CC(=O)CC[C@]4(C)[C@H]3CC[C@]12C
inactive: Potency [12] | outcome [13] | outcome [14] | outcome [15] | outcome [16] | outcome [17] | outcome [18] | outcome [19] | Potency [20]
